Structures are written as SMILES. Among all 72,000 compounds or so, about 1,600 (2.2%) were called active. Shown is part of a subset that was picked to be rich in actives. A number with no mark means an inactive call. The call rests on the fitted dose curve; in most records, active means well fitted inhibition curve with a large enough effect; inconclusive means small, poorly fitted or top-dose-only effect; inactive means flat fitted curve, though single readings scatter.
On the % scale 0 is the no-effect control and ±100 the full control effect; potency means the concentration at half of the fitted maximal effect.

The target in the test is Luciferin 4-monooxygenase (Photinus pyralis) (UniProt P08659). The experiment in a line: qHTS Assay for Inhibitors of Firefly Luciferase. Further: nearly all actives have a fitted effect of over 40% in size. The settings on record: purified firefly luciferase, luminescence, 8 min; series mostly up to 57.1 µM; activity change, negative = inhibition: at the top concentration. On the procedure: To aid in the interpretation of high-throughput screening (HTS) results derived from luciferase-based assays, we used quantitative HTS, an approach that defines the concentration-response behavior of each library sample, to profile the ATP-dependent luciferase from Photinus pyralis against more than 72 000 samples. Luciferase (PKLight, Cambrex Corporation) was assayed for its ability to generate light using ATP and luciferin as substrates. The ATP concentration in the assay (10 uM) was within the linear range of enzyme activity for the assay conditions used. See following reference for further details: [1] Auld DS, Southall NT, Jadhav A, Johnson RL, Diller DJ, Simeonov A, Austin CP, Inglese J. Characterization of chemical libraries for luciferase inhibitory activity. J Med Chem. 2008 Apr 24;51(8):2372-86. Auld DS, Zhang YQ, Southall NT, Rai G, Landsman M, Maclure J, Langevin D, Thomas CJ, Austin CP, Inglese J. A Basis for Reduced Chemical Library Inhibition of Firefly Luciferase Obtained from Directed Evolution. J. Med. Chem., 2009, 52 (5), pp 1450#1458 [3] Auld DS, Thorne N, Nguyen DT, Inglese J. A specific mechanism for nonspecific activation in reporter-gene assays. ACS Chem Biol. 2008 Aug 15;3(8):463-70. Auld DS, Thorne N, Maguire WF, Inglese J. Mechanism of PTC124 activity in cell-based luciferase assays of nonsense codon suppression. Proc Natl Acad Sci U S A. 2009 Mar 3;106(9):3585-90. Inglese J, Auld DS, Jadhav A, Johnson RL, Simeonov A, Yasgar A, Zheng W, Austin CP. Quantitative high-throughput screening: a titration-based approach that efficiently identifies biological activities in large chemical libraries. Proc Natl Acad Sci U S A. 2006 Aug 1;103(31):11473-8.
Chain of Luciferin 4-monooxygenase (Photinus pyralis) (P08659 whole entry, looked up): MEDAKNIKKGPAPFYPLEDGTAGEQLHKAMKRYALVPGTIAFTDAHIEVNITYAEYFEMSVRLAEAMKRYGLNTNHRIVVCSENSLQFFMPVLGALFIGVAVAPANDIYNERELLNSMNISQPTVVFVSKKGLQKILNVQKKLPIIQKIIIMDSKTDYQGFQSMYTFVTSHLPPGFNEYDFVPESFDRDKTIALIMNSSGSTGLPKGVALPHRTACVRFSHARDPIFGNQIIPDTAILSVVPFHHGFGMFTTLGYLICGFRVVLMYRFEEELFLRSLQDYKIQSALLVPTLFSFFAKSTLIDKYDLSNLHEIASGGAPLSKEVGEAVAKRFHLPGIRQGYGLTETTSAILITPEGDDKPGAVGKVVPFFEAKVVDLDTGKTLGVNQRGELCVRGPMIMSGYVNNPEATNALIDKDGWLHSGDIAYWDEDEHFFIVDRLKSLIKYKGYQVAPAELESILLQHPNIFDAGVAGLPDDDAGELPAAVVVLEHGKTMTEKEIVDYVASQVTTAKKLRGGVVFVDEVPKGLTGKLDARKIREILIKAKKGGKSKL
Four uL of substrate mix (final concentration, 50 mM imidazole pH 7.2, 50 mM KCl, 7 mM MgCl2, 10 uM ATP, 0.01% Tween 20, 0.05% BSA) was dispensed into white 1536 well plates. Twenty-three nL of compound was delivered by a pin tool and 2 uL of luciferase detector mix (PKLight, Cambrex) was added. Following 8-minute incubation at ambient temperature, luminescence was measured by a ViewLux (Perkin Elmer) at 5 seconds exposure/plate.
On the technique in general: qHTS replaces the single test concentration by a dilution series.
As to `CCCOc1ccc(-c2nc(N)n[nH]2)cc1`, the Potency is 15.8 µM (active).

With `FC(F)Oc1ccccc1C1CC(c2ccc(Br)s2)Nc2ncnn21` (stereo unspecified), the “activity change, negative = inhibition” value is -0.115%.

As for `CCN1C(=O)/C(=C2\SC(N3CCCCC3)=NC2=O)c2ccccc21`, the Potency is 6.31 µM (active).

As for `COC(=O)COc1ccc2oc(=O)cc(C)c2c1`, the “activity change, negative = inhibition” value was 0.108%.

For the compound `O=C(CCN1C(=O)c2ccncc2C1=O)Nc1ccc2c(c1)OCCO2`, the “activity change, negative = inhibition” value was -1.7%.

Consider `CC(C)c1ccc(-c2nn[nH]n2)cc1`, for which the Potency is 15.8 µM (active).

With `O=C(COc1ccc2oc3c(c2c1)CCCC3)Nc1ccccn1`, the “activity change, negative = inhibition” value was -13%.

For the compound `Cc1nc2cnc(Nc3ccccc3)nc2n(Cc2ccc(F)cc2)c1=O`, the activity change, negative = inhibition is -0.327% [at 11.4 µM].

For `Cc1ccc(NC(=O)c2cc(-c3ccc(C)o3)nc3ccccc23)nc1`, the Potency was 12.6 µM (active).

Turning to `CC(=O)c1c(C)[nH]c(C(=O)NCCCN2CCCC2)c1C`, the “activity change, negative = inhibition” value was -0.766%.

Take `CCOC(=O)c1cc(NC(=O)c2cccnc2)cc(C(=O)OCC)c1`: the “activity change, negative = inhibition” value was -0.799%.

As to `Cc1nc2cc(S(=O)(=O)C(F)(F)F)ccc2s1`, the “activity change, negative = inhibition” value was 4.06%.

In the case of `CCCCSc1nnc(-c2ccc(C)cc2)o1`, the Potency was 15.8 µM (active).

Regarding `O=C(Nc1cccnc1)c1noc2c1CCCCC2`, the Potency is 12.6 µM (active).

With `CCCOC(=O)c1[nH]c2c(c1C)C(=O)CC(c1cc(OC)c(OC)c(OC)c1)C2` (stereo unspecified), the “activity change, negative = inhibition” value is 0.417%.

On to `CCCOC(=O)C1=C(C)NC2=C(C(=O)C(C(=O)OC)C(C)C2)C1c1ccc(N(C)C)cc1` (stereo unspecified), for which the “activity change, negative = inhibition” value was 3.23%.

Turning to `CCOc1ccc2nc(N3CCCN(C(=O)Nc4ccccc4C)CC3)c(C#N)cc2c1`, the “activity change, negative = inhibition” value is -4.69%.

As for `Cn1c(=O)c(-c2ccccc2)nc2cnc(N3CCNCC3)nc21`, the “activity change, negative = inhibition” value was -0.109% [at 11.4 µM].

Regarding `CCn1nnc(NC(=O)c2c(OC)cccc2OC)n1`, the “activity change, negative = inhibition” value was 1.07%.

As for `CN(C(=O)c1ccccn1)c1nnc(-c2ccccn2)s1`, the Potency is 10 µM (active).

For `CCOC(=O)N1CCC(NC(=O)c2ccc3nc(N4CCOCC4)sc3c2)CC1`, the “activity change, negative = inhibition” value is 0.545%.

In the case of `CCOC(=O)CSc1nnc(-c2ccncc2)o1`, the “activity change, negative = inhibition” value is 2.7%.

For the compound `CCN(CC)S(=O)(=O)c1cccc(C(=O)Nc2ccccc2)c1`, the “activity change, negative = inhibition” value is -6.08%.

For the compound `c1ccc(-n2ncc(-c3nn[nH]n3)n2)cc1`, the “activity change, negative = inhibition” value was -2.16%.

As for `N#Cc1c2c(c(-c3ccccc3)[nH]c1=O)CCCC2`, the “activity change, negative = inhibition” value was 1.63% [at 25.5 µM].

`c1c2c(cc3sc(N4CCCCC4)nc13)OCCO2`: the Potency is 1.58 µM (active).

For `Cn1c(NC(=O)c2ccc3c(c2)OCO3)cc(=O)n(C)c1=O`, the “activity change, negative = inhibition” value is 1.02%.

Consider `CCc1ccccc1NC1c2ccccc2C(=O)N1c1cccnc1` (stereo unspecified), for which the “activity change, negative = inhibition” value was 4.17%.

Take `Cc1ccc(-c2noc(CCC(=O)Nc3ccccc3N3CCN(C)CC3)n2)cc1`: the “activity change, negative = inhibition” value was 0.968%.

On to `C[C@H](CCC(=O)NCC(=O)O)[C@H]1CC[C@H]2[C@H]3[C@@H](C[C@@H](O)[C@]12C)[C@]1(C)CC[C@H](O)C[C@@H]1C[C@@H]3O`, for which the “activity change, negative = inhibition” value is 0.706% [at 25.5 µM].

Take `CCC(=O)Nc1cccc(NC(=O)c2cccnc2)c1`: the “activity change, negative = inhibition” value was -4.65%.

For the compound `CCOc1cccc(C(=O)Nc2cccnc2)c1`, the “activity change, negative = inhibition” value is 1.45%.

With `O=C(Nc1cnccn1)c1cccnc1`, the “activity change, negative = inhibition” value was 0.489%.

In the case of `COc1ccc(CCn2c(NCCCN3CCOCC3)nc3c2c(=O)[nH]c(=O)n3C)cc1`, the “activity change, negative = inhibition” value was -0.55%.

As to `CN=C1SC(C(=O)O)CC(=O)N1C` (stereo unspecified), the “activity change, negative = inhibition” value was 2.14%.

Take `CCOc1ccc(C(=O)Nc2ccncc2)cc1`: the “activity change, negative = inhibition” value is -24.2%.

In the case of `Cc1ccc(C(=O)Nc2ccc3c(c2)OCO3)cc1S(=O)(=O)N1CCCCC1`, the “activity change, negative = inhibition” value is -16.5%.

In the case of `CC1=C(C(=O)OCc2ccccc2)C(c2ccco2)n2ncnc2N1` (stereo unspecified), the “activity change, negative = inhibition” value was 1.06%.

With `COc1ccc2occ(C(=O)c3ccc(N=C(C)N(C)C)cc3)c2c1`, the “activity change, negative = inhibition” value was -12.2%.

As for `Cc1nn(C(=O)c2ccoc2C)c(N)c1-c1ccccc1`, the Potency is 25.1 µM (active).

`CS(=O)(=O)N1CCC2(CC1)CN(Cc1cc(C(F)(F)F)cc(C(F)(F)F)c1)C2`: the “activity change, negative = inhibition” value is -0.965% [at 11.4 µM].

On to `Cc1nn(-c2ccccc2)c2sc(C(=O)N(Cc3ccco3)C(C)C(=O)NC(C)(C)C)cc12` (stereo unspecified), for which the “activity change, negative = inhibition” value is -28.1%.

With `COc1ccc(OCC(=O)N2CCN(C(=O)COc3ccccc3)CC2)cc1`, the “activity change, negative = inhibition” value was 1.46%.

In the case of `Cc1cc(C(=O)COC(=O)CCCN2C(=O)c3ccccc3C2=O)c(C)n1C`, the “activity change, negative = inhibition” value is -25.1%.

Turning to `O=S(=O)(N1CCOCC1)N1CCN(c2ccccc2F)CC1`, the “activity change, negative = inhibition” value is 0.783%.

`COc1ccc(NC(=O)c2c(C)oc3c2CCCC3)cc1`: the “activity change, negative = inhibition” value was -2.79%.

As for `COc1ccccc1N1CCN(CCN2C(=O)c3ccccc3C(C)(C)C2=O)CC1`, the “activity change, negative = inhibition” value was -0.281%.

On to `O=c1c(-c2ccc(F)c(F)c2)nc2cncnc2n1-c1ccccc1`, for which the activity change, negative = inhibition is 1.37% [at 11.4 µM].

For the compound `CN(c1ccccc1)c1ccc(/C=c2\s/c(=C(/C#N)C(=O)C(C)(C)C)n(Cc3ccco3)c2=O)cc1`, the “activity change, negative = inhibition” value is -5.79%.

For the compound `O=C(c1csnn1)N1CCC[C@@]2(CCN(c3cccc(-c4ccccc4)c3)C2)C1`, the “activity change, negative = inhibition” value is 0.28% [at 11.4 µM].

With `COc1cccc(-c2nc(S(=O)(=O)c3ccccc3)c(N3CCOCC3)o2)c1`, the “activity change, negative = inhibition” value was 0.874%.

For `CCOC(=O)CCc1c(C)c2ccc(OCc3nn[nH]n3)c(C)c2oc1=O`, the “activity change, negative = inhibition” value was -29.4%.

Take `Cc1ccc(C(=O)NCC2CCCO2)o1` (stereo unspecified): the “activity change, negative = inhibition” value is 1.19%.

With `Cc1ccc(OCC(=O)Nc2ccc(-c3nc4ncccc4o3)cc2)cc1`, the “activity change, negative = inhibition” value is -5.29%.

As to `O=C1C(C=NCC2CCCO2)=C(O)c2ccccc21` (stereo unspecified), the Potency was 15.8 µM (active).

Take `Cc1c(O)c(Br)c(C)c(O)c1Br` (tested in a mixture with another compound): the activity change, negative = inhibition was -10.4% [at 11.4 µM].

(Values after PubChem BioAssay AID411 (National Center for Advancing Translational Sciences (NCATS), 2006).)
